The values below come from ChEMBL document CHEMBL3433997, “St. Jude Leishmania screening dataset” (2016).

Holding throughout (assay type): functional
Assay [1] has as its target Solute carrier family 2, facilitated glucose transporter member 1 (Homo sapiens) (UniProt P11166). The experiment in a line: ST_JUDE_LEISH: Cytotoxicity at 2uM final concentration against transgenic Leishmania Mexicana promastigotes LmGLUT1 that are glucose transport deficient and complemented with the human glucose transporter GLUT1. Activity is measured by DNA content using SYBR green in vitro.

The target of assay [2] is Hexose transporter 1 (Plasmodium falciparum) (UniProt O97467). The experiment in a line: ST_JUDE_LEISH: Cytotoxicity at 2uM final concentration against transgenic Leishmania Mexicana promastigotes LmPfHT that are glucose transport deficient and complemented with the Plasmodium falciparum hexose transporter. Activity is measured by DNA content using SYBR green in vitro.

Assay [3] deals with Glucose transporter (Leishmania mexicana) (UniProt O61059). Put plainly: ST_JUDE_LEISH: Cytotoxicity at 2uM final concentration against transgenic Leishmania Mexicana promastigotes LmGT2 that are glucose transport deficient and complemented with the L. Mexicana glucose transporter 2. Activity is measured by DNA content using SYBR green in vitro.

Chain of Solute carrier family 2, facilitated glucose transporter member 1 (Homo sapiens) (P11166 whole entry): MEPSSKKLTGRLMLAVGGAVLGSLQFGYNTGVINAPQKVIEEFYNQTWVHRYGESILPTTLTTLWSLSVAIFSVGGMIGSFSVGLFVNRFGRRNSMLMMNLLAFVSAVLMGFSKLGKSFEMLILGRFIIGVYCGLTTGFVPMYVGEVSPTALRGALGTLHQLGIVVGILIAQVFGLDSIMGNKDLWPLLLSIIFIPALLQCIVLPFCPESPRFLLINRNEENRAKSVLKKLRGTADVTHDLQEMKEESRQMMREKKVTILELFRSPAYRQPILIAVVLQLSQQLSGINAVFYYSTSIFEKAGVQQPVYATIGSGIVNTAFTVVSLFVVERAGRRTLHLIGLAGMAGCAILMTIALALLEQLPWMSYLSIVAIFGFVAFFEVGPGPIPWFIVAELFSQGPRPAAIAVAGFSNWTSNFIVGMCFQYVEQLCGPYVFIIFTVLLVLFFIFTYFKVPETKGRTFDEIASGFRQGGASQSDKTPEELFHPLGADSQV

By inhibition is commonly meant the relative decrease from the control value, in per cent. `CCOC(=O)c1c(C)n(-c2ccc(Cl)cc2)c2ccc(OC(=O)C=Cc3ccccc3)cc12`: the inhibition in assay [1] was 2.75%; in assay [2], 5.54%; in assay [3], 5.18%.
In the same order, the values of `O=c1cc(NCCCNCc2ccc(C(F)(F)F)s2)[nH]c2ccccc12` are -0.41%, 0.6% and 0.9%.
On to `NC1CCCN(Cc2ccc(-c3ccc(-c4nc5ccccc5[nH]4)s3)cc2)C1` (stereo unspecified), for which the inhibition in assay [1] stood at 8.95%; in assay [2], 5.92%; in assay [3], 9.09%.
As for `C=CCC(C(=O)Nc1ccnc2ccc(OC)cc12)C1CCN(CCCCCCC)CC1` (stereo unspecified), the inhibition was determined as 1.74% in assay [1], 1.29% in assay [2] and 0.87% in assay [3].
For the molecule `COc1ccc2nc3cc(Cl)ccc3c(Nc3ccc(O)c(CN4CC5CCC(CC5)C4)c3)c2c1`, the inhibition in assay [1] came to 4.99%; in assay [2], 4.24%; in assay [3], 3.82%.
For the molecule `COc1ccc(CNc2ccnc3cc(OC)ccc23)cc1`, the inhibition in assay [1] was -1.06%; in assay [2] it was 12.2%; in assay [3] it was 3.66%.
For the molecule `CCN(CC)CCNc1ccnc2[nH]c3ccc([N+](=O)[O-])cc3c12`, the inhibition in assay [1] stood at 3.68%; in assay [2], 3.92%; in assay [3], 3.99%.
On the same counts, the results for `COc1cc2nc(N3CCN(C(=O)c4ccc(N(C(=O)OC(C)(C)C)C(=O)OC(C)(C)C)cc4)CC3)nc(N)c2cc1OC` are -0.43%, -0.06% and 0.52%.
On the same counts, the results for `c1ccc(COc2ccc(Nc3ncnc4cnc(-c5ccc(CN6CCCCC6)o5)cc34)cc2)cc1` are 1.44%, 1.73% and 2.99%.
For the molecule `Cc1cc(N)c2cc(NC(=O)/C=C/c3ccc([N+](=O)[O-])cc3)ccc2n1`, the inhibition in assay [1] came out at 3.11%; in assay [2], 1.19%; in assay [3], 0.94%.
With `COc1ccc2nccc([C@@H](O)CN3CCC(NCc4cnc5c(c4)NC(=O)CS5)CC3)c2c1`, the inhibition in assay [1] was 2.7%; in assay [2], 4.54%; in assay [3], 1.2%.
For the molecule `Cc1cccc2nc(-c3ccc(-c4cccc(CNCc5ccccc5)c4)cc3)[nH]c12`, the inhibition in assay [1] is 16.8%; in assay [2], 9.57%; in assay [3] it was 6.25%.
